Source: PubChem
HepG2 tox – HepG2 cytotoxicity, counter-screen for TGF-b inhibitors; Potency, µM (top dose mostly 46.1 µM), for the others: at the top dose activity change, negative = cytotoxicity, hits mostly cytotoxic; 410,000 compounds, 0.76% hits; HepG2 CAGA-GFP viability, ATP luminescence, 18 h; AID 588856; also: potency is read from the fitted curve at half-maximal effect
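HepG2 CAGA-GFP cells (1000/well, DMEM with 1% FBS) received compound, then TGF-beta at 500 pg/mL final, and were incubated 18 hours at 37 degrees C. Viability was read by CellTiter-Glo luminescence. Media-only wells were set as complete cell-killing and DMSO as no toxicity.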
DT40 TDP1 no CPT – qHTS for Inhibitors of human tyrosyl-DNA phosphodiesterase 1 (TDP1): qHTS in cells in absence of CPT; DT40 Tdp1-/- hTDP1 cells, no CPT, ATP luminescence, 48 h; Potency, µM (top dose mostly 46.2 µM), for the others: top-dose activity change, negative = growth inhibition, actives largely listed as inhibitors; 420,000 compounds, 15% hits; also: potency is read from the fitted curve at half-maximal effect; % is scaled to controls: 0 for no effect and ±100 for the full control effect; nearly all actives have a fitted effect of over 55% in size
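Camptothecin absent (DMSO only). Human TDP1-complemented DT40 knockout cells, 400 cells/well, 37 °C for minimum 48 hr; ATP measured via CellTiter-Glo, 30 min dark incubation, luminescence.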
TGFb inhibitor – blocks TGF-b signaling; HepG2 CAGA-GFP TGF-b/SMAD3 reporter, GFP fluorescence, 18 h; TGF-beta stimulated, 500 pg/mL final; Potency, µM (doses to about 46.1 µM), for inactives: at the top dose activity, negative = inhibition, hits mostly inhibitors; 410,000 compounds, 1.2% hits; AID 588855; also: potency is read from the fitted curve at half-maximal effect; % is scaled to controls: 0 for no effect and ±100 for the full control effect; nearly all actives have a fitted effect of over 65% in size
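Cell-based qHTS in HEPG2 carrying a CAGA-GFP Smad reporter; compounds added before 500 pg/mL final TGF-beta, 18 h incubation at 37 degrees C, GFP fluorescence quantified per cell by imaging cytometry.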
TDP1 cell CPT – growth inhibition of DT40 Tdp1-/-;hTDP1 cells with camptothecin (screen for TDP1 inhibitors); chicken DT40 Tdp1-/-;hTDP1 cells + 20 nM CPT, ATP luminescence, 48 h; Potency, µM (titrated, usually from 46.2 µM), for the others: at the top dose activity change, negative = growth inhibition, hits mostly inhibitors; 420,000 compounds, 12% hits; also: potency is read from the fitted curve at half-maximal effect; % is scaled to controls: 0 for no effect and ±100 for the full control effect; nearly all actives have a fitted effect of over 55% in size
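Chicken DT40 Tdp1-/- cells stably complemented with human TDP1 were seeded at 400 cells/well in medium containing 20 nM camptothecin, exposed to pin-transferred compounds, and grown at 37 °C for at least 48 hr. Viability was read as ATP luminescence.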
S-ASM inh – human S-ASM enzyme inhibition; placental ASM, HMU-PC fluorogenic substrate, 60 min; Potency, µM (doses to about 57.5 µM), without a hit: top-dose activity change, negative = inhibition, usual class: inhibitors; 340,000 compounds, 0.006% hits; also: potency is read from the fitted curve at half-maximal effect
Target sequence (P17405 47-631 limits assumed): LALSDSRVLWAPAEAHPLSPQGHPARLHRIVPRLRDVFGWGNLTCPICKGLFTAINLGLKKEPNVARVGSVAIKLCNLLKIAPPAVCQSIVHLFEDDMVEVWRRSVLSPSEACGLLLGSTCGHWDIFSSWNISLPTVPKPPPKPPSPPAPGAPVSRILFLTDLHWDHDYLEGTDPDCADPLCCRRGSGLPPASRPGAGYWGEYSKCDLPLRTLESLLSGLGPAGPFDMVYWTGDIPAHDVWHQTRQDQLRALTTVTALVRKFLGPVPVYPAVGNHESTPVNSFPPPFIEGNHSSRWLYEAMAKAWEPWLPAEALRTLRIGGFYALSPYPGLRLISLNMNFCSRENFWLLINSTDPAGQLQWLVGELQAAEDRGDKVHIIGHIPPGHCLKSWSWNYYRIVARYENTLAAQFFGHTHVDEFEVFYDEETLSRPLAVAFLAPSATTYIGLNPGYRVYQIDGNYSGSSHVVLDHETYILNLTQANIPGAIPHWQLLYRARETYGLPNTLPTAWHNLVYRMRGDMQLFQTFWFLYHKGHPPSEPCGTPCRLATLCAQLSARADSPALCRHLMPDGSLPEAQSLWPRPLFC
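Human placenta-derived ASM enzyme was preincubated with compound for 10 minutes at room temperature, then given fluorogenic substrate HMU-PC0 (9 uM final) for 60 minutes at 37 °C; a pH 10 stop preceded fluorescence reading at Ex 386/Em 447 nm.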
IL1B secr inh – inflammasome signaling inhibition, IL-1 beta readout. THP-1 LPS/ATP IL-1B secretion, AlphaLISA, 16 h; active compounds read low. activity change, % at 57.5 µM. 360,000 compounds, 4.7% hits. AID 743279; in the data active = activity change below about -50%; inconclusive = mostly about -30% to -49%; also: % is scaled to controls: 0 for no effect and ±100 for the full control effect
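Secreted IL-1B measured by AlphaLISA bead assay after 16 h compound exposure of THP-1 cells; compounds (final up to 57.5 uM) added 1 h before LPS (250 ng/mL) and ATP (1.25 mM) stimulation; lower signal means less secretion.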
* hit, by the source's call; ? = inconclusive; nt = not tested or not shown. An excerpt weighted towards active compounds, which were near 19% of everything screened. Unless noted, calls follow the shape of the dose curve; as a rule, active = well fitted curve in the direction sought with a large enough effect; inconclusive = small, poorly fitted or top-dose-only effect, or another doubt; inactive = no such curve, though single readings can be large; an effect the other way counts as inactive or inconclusive.

SMILES | HepG2 tox | DT40 TDP1 no CPT | TGFb inhibitor | TDP1 cell CPT | S-ASM inh | IL1B secr inh
CC(=Nc1ccc(C)cc1C)c1sc2ccccc2c1O | 4% | 18µM* | 1% | ? | -17% | -8
CCOC(=O)C=C1CCN(c2ncc(C(F)(F)F)cc2Cl)CC1 | -4% | -18% | 15% | -22% | 2% | -7
O=S(=O)(NCC(c1ccco1)N1CCN(c2ccc(F)cc2)CC1)c1cc(F)ccc1F (configuration not stated) | -12% | 16µM* | -3% | 18µM* | nt | nt
CC(=O)Nc1nnc(SCc2ccccc2F)s1 | 2% | -18% | -14% | 6% | 4% | 0
Cc1cc(C)c2c(c1)NC(=O)C2(O)c1c[nH]c2ccccc12 (configuration not stated) | -7% | -2% | 2% | -11% | nt | nt
Cc1ccc(OCCN2CCN(C(=O)CCC(=O)Nc3nnc(CC(C)C)s3)CC2)cc1 | -80% | 10µM* | 11µM* | ? | 1% | nt
C(=C\c1ccccn1)/c1ccncc1 | 0% | -9% | -8% | -10% | 1% | -26
COc1cccc(C#Cc2c(CO)[nH]c3ccccc23)c1 | -5% | ? | -19% | 18µM* | 17% | 19
c1ccc(C(c2ccccc2)c2noc(CN3CCN(CC4CC4)CC3)n2)cc1 | -13% | ? | -3% | 15µM* | 0% | -19
CNC(=O)C[C@H]1C(=O)N(CCc2ccccc2)C[C@@H]1C | 14% | -6% | 1% | 0% | nt | 8
CCN(CC)C(=O)[C@H]1CC(CC(=O)NCCCn2ccnc2)C(=O)N2CCc3c([nH]c4ccccc34)[C@]12C (some centres not stated) | 17% | -14% | 39% | -8% | 5% | 7
CCOC(=O)C1=C(C)C/C(=N\NC(=O)c2ccccc2O)CC1 | -35% | ? | -14% | 8.2µM* | -2% | 1
OC(CN1CCNCC1)Cn1c2ccccc2c2ccccc21 (configuration not stated) | -10% | -15% | 0% | -29% | 1% | -27
CC(=O)N1CCC(c2c[nH]c3ccccc23)CC1 | -1% | -14% | 2% | 7% | 1% | nt
CCCc1noc(-c2ccc(NCc3ccccc3OC)c([N+](=O)[O-])c2)n1 | -12% | 7.3µM* | -28% | 10µM* | nt | nt
COc1cccc(CNC(=O)CN2C(=O)CSc3ccc(S(=O)(=O)N4CCOCC4)cc32)c1 | -37% | 27% | 13% | -1% | 0% | -7
COC(=O)CCSc1nc2sc3c(c2c(=O)n1Cc1ccccc1)CCC(C(C)(C)C)C3 (configuration not stated) | -2% | ? | 34% | ? | nt | nt
COC(=O)[C@H](Cc1ccccc1)N(Cc1ccc(C)cc1)S(C)(=O)=O | -31% | ? | -10% | ? | nt | nt
CCOc1cccc(CN2CCCC(N3CCN(c4cccc(Cl)c4)CC3)C2)c1O (configuration not stated) | -26% | ? | 12% | -15% | 1% | -72*
O=C1c2cccc3cccc(c23)C(=O)N1OS(=O)(=O)c1ccc(Cl)cc1 | -4% | 18µM* | 12% | ? | -2% | -1
COc1ccc(S(=O)(=O)Nc2ccc3c(c2)C(=O)N([C@H](C)CO)C[C@H](C)[C@@H](CN(C)S(=O)(=O)c2c(C)noc2C)O3)cc1 | -3% | -20% | 6% | -1% | -2% | -6
O=C1C(Cc2ccccc2)SC(=Nc2ccccc2)N1c1ccccc1 (configuration not stated) | 3% | ? | 26% | 15% | -6% | 7
OCCNc1c2ccccc2nc2c(F)c(F)c(F)c(F)c12 | 11% | 2.3µM* | -25% | 2.1µM* | 257% | -93*
